Source: PubChem BioAssay
ALDH1A1 block: blocks purified human ALDH1A1 activity; Purified ALDH1A1, NADH fluorescence, propionaldehyde substrate; actives 7.3% (n = 220,000); Potency, µM (titrated, usually from 75.3 µM), without a hit: top-dose activity, negative = inhibition, usual class: inhibitors; P00352;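 note: potency is the fitted concentration of half-maximal effect; plate controls were no enzyme wells and a reference inhibitor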
PNC inhibitor: perinucleolar compartment assembly inhibition; activity change (PNC), negative = inhibition, % at 10 µM; actives 3.1% (n = 140,000); PC3M PTB-GFP, PNC prevalence imaging, 16 h; hits give low values; AID 2417;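 active = readout at or below -70, meaning at least 70% loss of cells showing the perinucleolar compartment, a nuclear body marking cancer cells; inconclusive = readout between -30 and a set limit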;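 note: plate controls were DMSO wells for no effect and camptothecin positive control wells for full effect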
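Read-out is percentage of cells bearing a perinucleolar compartment, from automated 20x imaging of fixed, Hoechst-stained PC3M PTB-GFP cells. Cells were seeded 4 h, then exposed 16 h to compound (23 nl of library stock) in duplicate plates.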
LMNA splice mod: changes lamin A minigene splicing in HeLa cells; actives 0.01% (n = 200,000); Potency, µM (doses to about 46.1 µM), inactives show top-dose ratio change, negative = inhibition, hits mostly inhibitors; HeLa LMNA splicing GFP/RFP minigene ratio, 48 h; AID 1487; active = well fitted inhibition curve with a large enough effect in the signal ratio, with a control signal flat, not every such curve was filed as active; inconclusive = small, poorly fitted or top-dose-only effect, or effect the other way, or a change in a side signal; the % refers to the signal ratio; note: potency is the fitted concentration of half-maximal effect
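S3 HeLa stable clones carrying a lamin A-EGFP splicing minigene plus DsRed2 were seeded at 600 cells/well in Opti-MEM with 2% FBS, pin-dosed and incubated 48 h at 37°C. Acumen cytometry (488 nm) gave the GFP/RFP total-intensity ratio.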
12-hLO inh: blocks human 12-lipoxygenase activity. P18054. purified 12-hLO, xylenol orange hydroperoxide absorbance. Potency, µM (top dose mostly 57.1 µM), for inactives: at the top dose activity change, negative = inhibition, hits mostly inhibitors. actives 0.12% (n = 150,000). AID 1452; active = well fitted inhibition curve with a large enough effect; inconclusive = small, poorly fitted or top-dose-only effect; note: potency is the fitted concentration of half-maximal effect; nearly all actives have a fitted effect of over 55% in size
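Lipoxygenase turnover measured by absorbance at 573 and 405 nm after Fe-XO development. Human 12hLO 150 nM, arachidonate 40 uM, pH 7.0 Hepes buffer with detergent; 15 min compound preincubation, 30 min reaction.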
HPGD block: inhibitors of human 15-hydroxyprostaglandin dehydrogenase (HPGD) | P15428 | purified HPGD, NADH fluorescence kinetic, PGE2 substrate | Potency, µM, for the others: at the highest dose activity change, negative = inhibition, actives largely listed as inhibitors | actives 4.3% (n = 150,000) | AID 894; note: potency is the fitted concentration of half-maximal effect
Target sequence (P15428 whole entry, looked up): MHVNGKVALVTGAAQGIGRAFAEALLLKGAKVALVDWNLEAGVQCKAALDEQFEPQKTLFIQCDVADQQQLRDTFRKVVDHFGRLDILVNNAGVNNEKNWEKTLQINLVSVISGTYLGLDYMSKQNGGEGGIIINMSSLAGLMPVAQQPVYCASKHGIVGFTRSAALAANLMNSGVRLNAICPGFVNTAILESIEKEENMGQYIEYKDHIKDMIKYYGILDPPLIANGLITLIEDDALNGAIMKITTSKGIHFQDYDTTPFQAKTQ
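20 nM HPGD preincubated 15 min at room temperature with compound in 50 mM Tris-HCl pH 8, 0.01% Tween 20. Started with 1 mM NAD+ and 30 uM prostaglandin E2; NADH fluorescence (360/450 nm) read 5 times over 30-s intervals, last minus first.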
* hit, by the source's call; ? = inconclusive; / = not tested or not shown; [ ] = remark or other dose. Most compounds without a hit are left out; they make up all but 10% or so of the library. Unless noted, calls come from the whole dose curve; as a rule, active = well fitted inhibition curve with a large enough effect (not every such curve was filed as active); inconclusive = small, poorly fitted or top-dose-only effect, or another doubt; inactive = no such curve, though single readings can be large or run the other way. Unless noted, % is set by controls: 0 for no effect and ±100 for the full control effect.

SMILES	ALDH1A1 block	PNC inhibitor	LMNA splice mod	12-hLO inh	HPGD block
COc1ccc(OC)c(-n2nnnc2SCC(=O)Nc2ccc(C(=O)N3CCCCC3)cc2)c1	1.4µM*	47	?	1%	0.35µM*
COC(=O)CC1=C(C(=O)OC)C(c2cccs2)C(C#N)=C(N)O1 (stereo unspecified)	?	-119*	1%	-12%	-35%
COc1ccc(OC)c(CNC(=O)C2CCN(S(=O)(=O)c3cn(C)cn3)CC2)c1	/	/	13%[46 µM]	/	/
O=C(c1ccccc1)n1c(=S)nc2ccccn21	-2%	21	-8%	-3%	/
O=C(Nc1nc(-c2ccco2)cs1)c1ccccc1	?	27	-7%	-8%	-29%
CC(C)(C)OC(=O)N1CCC(c2c(C(=O)NCc3ccco3)cnn2-c2ccccc2Cl)CC1	/	/	-5%[46 µM]	/	/
CC(=O)Nc1cccc(C(=O)N/N=C/c2ccccc2F)c1	4%	36	-9%	-6%	35µM*
Cc1nonc1CN(C)C(=O)CC1C(=O)NCCN1Cc1ccc(F)c(F)c1 (stereo unspecified)	2%	/	5%[46 µM]	/	/
COC(=O)C1=C(C)N=C2SC(C#N)=C(N)N2C1c1cccc(OC)c1 (stereo unspecified)	13µM*	25	6%	-7%	-10%
N.N.O=C(O)C1(C(=O)O)CCC1.[Pt]	?	/	?	-6%	?
O=C1c2ccccc2C(=O)N1CCCCN(C(=O)c1cc([N+](=O)[O-])cc([N+](=O)[O-])c1)c1ccc(Cl)cc1	1.4µM*	-27	-17%	3%	-7%
O=C(Nc1ccc(N2CCOCC2)cc1)c1cc2ccccc2o1	?	-28	?	-17%	-24%
CC(C)(C)C(=O)[C@@H]1[C@@H]2C(=O)N(c3ccc4c(c3)OCCO4)C(=O)[C@@H]2C2c3ccccc3C=CN21 (stereo partly specified)	?	-24	5%	-10%	?
COc1ccccc1CN(CC(=O)NCc1ccco1)C(=O)CNS(=O)(=O)c1ccccc1	?	?	-9%	-5%	-2%
COc1ccc2cc(C(=O)c3ccccc3)c(=O)oc2c1	14µM*	32	?	-9%	-12%
Oc1ccccc1C1=NOC(O)(C(F)F)C1 (stereo unspecified)	1%	?	0%	-2%	16µM*
CCc1ccc(NC(=O)c2sc(-n3nc(C)c(Cc4ccc(OC)cc4)c3C)nc2C)cc1	/	/	-2%[46 µM]	/	/
Cc1ccc(S(=O)(=O)NCCc2cn3c(C)csc3n2)cc1	/	/	-5%[46 µM]	/	/
O=C(c1ccccc1)C1CN(Cc2ccccc2)CCC1(O)c1ccccc1 (stereo unspecified)	0.22µM*	/	?	/	/
N#Cc1ccc(/C=C/C(=O)c2ccccc2)cc1	8.9µM*	/	?	/	/
CCOC(=O)c1cc(S(=O)(=O)Nc2c(C)cc(C)cc2C)[nH]n1	/	/	4%[46 µM]	/	/
CCn1c(SCC(=O)NCc2ccco2)nnc1-c1cccs1	8.9µM*	-26	-2%	-3%	25µM*
CN(C)S(=O)(=O)Oc1cccc(C(=O)Nc2cccc(Cl)c2)c1	0.79µM*	26	-21%	-8%	-22%
CN(C)c1ccc(C=Nc2ccc(N(C)C)cc2)cc1	2.2µM*	41	-6%	-15%	-27%
CCOC(=O)CNC(=O)c1cc2c(=O)n3cccc(C)c3nc2n1C	/	/	16%[46 µM]	/	/
SMILES	ALDH1A1 block	PNC inhibitor	LMNA splice mod	12-hLO inh	HPGD block
O=C(CSc1ccc2c(c1)OCCO2)NCc1ccccc1	-10%	/	/	/	/
CC[C@H](C)[C@H](NC(N)=O)C(=O)Nc1ccc2c(c1)OCO2	-1%	/	?	/	/
CCOCCCNC(=O)N1CCN(S(=O)(=O)c2ccc3c(ccn3C)c2)CC1	/	/	25%[46 µM]	/	/
O=c1cc(-c2ccccc2)nc2nc(SCc3ccccc3)[nH]n12	7%	?	-4%	-2%	-16%
COc1cc(NC(=O)Cn2ccsc2=N)c(C)cc1[N+](=O)[O-]	-9%	/	/	/	/
CCOC(=O)c1nonc1NC(C)=O	0%	-100*	4%	5%	-5%
Cc1oc2c(c1C(=O)Nc1cccc(C(=O)O)c1)CCCC2	2%	-108*	5%	2%	1%
Cn1nc(C(=O)NC2CCCCC2)c2ccccc2c1=O	?	?	4%[0.0737 µM]	6%	-9%
CCOC(=O)COn1c(=O)c(-c2ccc(OC)c(OC)c2)[n+]([O-])c2ccccc21	35µM*	338	-10%	-10%	-25%
CC(C)(C)C(=O)OCc1cc(=O)n2nc(C3CC3)sc2n1	/	/	-11%[46 µM]	/	/
O=C(c1cc(C(F)(F)F)cc(C(F)(F)F)c1)N1CCC2(CCCN(Cc3nccs3)C2)CC1	2%	/	/	-6%	-6%
CC1(C)OC(=O)C(=CNCC(O)c2ccccc2)C(=O)O1 (stereo unspecified)	11µM*	15	5%	4%	-18%
O=C1CC(Sc2nnc(-c3ccccc3)o2)C(=O)N1c1ccccc1 (stereo unspecified)	1.8µM*	19	16%	-1%	22µM*
CN(C)c1ccc(CN(C(=O)c2ccco2)C2CCS(=O)(=O)C2)cc1 (stereo unspecified)	7.1µM*	?	5%	-2%	-11%
c1ccc(N2CCN(C3CCSC3)CC2)cc1 (stereo unspecified)	18µM*	-8	6%	-4%	-14%
Cc1cccc(NC(=S)NCC2CCCO2)c1 (stereo unspecified)	-5%	17	-9%	4%	14µM*
CN(C)Cc1ccccc1-c1cncnc1Nc1ccc(F)cc1	14%	/	3%	0%	-9%
N#CC1=C(SCC(=O)NC2CCCCC2)NC(=O)CC1c1ccco1 (stereo unspecified)	11µM*	21	-6%	3%	-17%
O=C(NC(=S)Nc1ccc(N2CCOCC2)c(Cl)c1)c1sc2ccccc2c1Cl	3.5µM*	-2	6%	-3%	-22%
COc1cccc(C(C(=O)NC2CCCCC2)N(C(=O)c2ccco2)c2ccc(-n3cnnn3)c(C)c2)c1 (stereo unspecified)	?	-100*	-10%	-4%	-17%
CCc1cc(C(=O)N2CCCC(CNS(=O)(=O)c3cccs3)C2)n(C)n1 (stereo unspecified)	5µM*	/	/	/	/
CCOc1cccc(CC(=O)N2CCc3c([nH]c4ccccc34)C2c2ccccc2)c1OCC (stereo unspecified)	/	/	3%[46 µM]	/	/
COc1ccc(NC(=O)CSc2nc3ccccc3c(=O)n2CCC(=O)NC2CCCCC2)c(OC)c1	/	/	4%[46 µM]	/	/
Cn1cccc1C(=O)N1CCC2(CCCN(c3ccccn3)C2)CC1	?	/	/	-4%	-26%
Cn1c(=O)[nH]c(=O)c2c1nc(N1CCCCCC1)n2CCSc1nc2ccccc2[nH]1	?	35	5%	-1%	-15%
Cc1ccccc1OCC(=O)N/N=C/c1cn(Cc2ccccc2)c2ccccc12	?	18	-6%	4%	?
CCC(C)C(=O)Nc1ccc(OC)cc1OC (stereo unspecified)	8%	-20	4%	6%	0%
